Laboratory results from PubChem BioAssay AID720697 (Broad Institute, 2013).
Measured potencies and affinities stand elsewhere. Records with an inconclusive call do not appear. The source made the active and inactive calls.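 How the source made its calls: active means signal loss with fitted half-maximal concentration at or below twice the top valid tested dose in every test run; inconclusive means runs disagree, flat 30 to 70% signal loss, or poor fit; inactive means all runs flat, opposite direction, or potency beyond limit.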

Experiment: HEK293T cytotoxicity, dose response, cytotoxicity control for miR-122 modulator project, cell-based, inhibitor set, cherry-pick, set 2 (AID 720697)
Details: HEK293T viability, CellTiter-Glo luminescence, 48 h; series mostly up to 26 µM

| SMILES | outcome |
| --- | --- |
| O=C(NCCCN1CCCC1)c1ccc(CSCc2cccc(Cl)c2)o1 | inactive |
| COCC(=O)Nc1ccc2c(c1)C(=O)N(C)[C@H]1CC[C@@H](CC(=O)NCCCN(C)C)O[C@H]1CO2 | inactive |
| C[C@@H]1CN([C@@H](C)CO)C(=O)c2cc(NC(=O)Nc3cccc4ccccc34)ccc2O[C@@H](C)CCCCO[C@H]1CN(C)CC1CCCCC1 | inactive |
| COc1ccc(C(=O)N2C[C@H]3[C@@H](c4ccccc42)[C@@H](CO)N3C(=O)Cc2ccccn2)cc1 | inactive |
| CC(=O)N1[C@H](CO)[C@@H](c2ccccc2)[C@H]1CN(C)C(=O)CN1CCOCC1 | inactive |
| CCN(C[C@H]1N[C@@H](CO)[C@@H]1c1ccc(C2=CCCC2)cc1)C(=O)c1ccncc1 | inactive |
| COCC(=O)N(C[C@H]1N[C@@H](CO)[C@@H]1c1ccc(C2=CCCC2)cc1)C(C)C | inactive |
| CCCNC(=O)Nc1ccc2c(c1)OC[C@H](C)N(CCC)C[C@H](C)[C@H](OC)CN(C)C2=O | inactive |
| CNC(=O)C[C@@H]1CC[C@@H]2[C@@H](COc3ccc(NC(=O)c4ccccc4F)cc3C(=O)N2C)O1 | inactive |
| O=C(Cc1cccnc1)N1[C@@H](CO)[C@@H]2c3ccccc3NC[C@@H]21 | inactive |
| C[C@H](CO)N1C[C@H](C)[C@H](CN(C)C(=O)Nc2cccc3ccccc23)Oc2ncc(C#Cc3ccc(C(F)(F)F)cc3)cc2C1=O | inactive |
| CN(C)CCCN(C(=O)CCc1ccccc1)c1nc2ccc(Br)cc2s1 | inactive |
| CC(=O)N1[C@@H](CO)[C@@H](c2ccccc2)[C@@H]1CNC(=O)CN1CCOCC1 | inactive |
| COCC(=O)Nc1ccc2c(c1)C(=O)N(C)[C@@H]1CC[C@@H](CC(=O)NC3CCCC3)O[C@@H]1CO2 | inactive |
| CNC(=O)C[C@H]1CC[C@H]2[C@@H](COc3ccc(NC(=O)c4cccc(OC)c4)cc3C(=O)N2C)O1 | inactive |
| CNC(=O)C[C@H]1CC[C@@H]2[C@H](COc3ccc(NC(=O)c4ccccc4OC)cc3C(=O)N2C)O1 | inactive |
| CN1C(=O)c2cc(NC(=O)c3ccc4c(c3)OCO4)ccc2OC[C@@H]2O[C@@H](CC(=O)O)CC[C@@H]21 | inactive |

| SMILES | outcome |
| --- | --- |
| COc1ccc(CN2CCN(Cc3cccn3-c3ncccn3)CC2CCO)c(C)c1C (centres undefined) | inactive |
| COc1ccccc1C#Cc1cnc2c(c1)C(=O)N([C@H](C)CO)C[C@H](C)[C@@H](CN(C)C(=O)c1ccc3c(c1)OCO3)O2 | inactive |
| COc1cccc(C(=O)Nc2ccc3c(c2)C(=O)N(C)[C@@H]2CC[C@@H](CC(=O)NCc4ccc(F)cc4)O[C@@H]2CO3)c1 | inactive |
| CNC(=O)C[C@@H]1CC[C@@H]2[C@@H](COc3ccc(NC(=O)NC(C)C)cc3C(=O)N2C)O1 | inactive |
| COc1cccc(-c2csc(N3CCN(CC(=O)Nc4ccc5c(c4)OCO5)CC3)n2)c1 | inactive |
| CCN(C[C@@H]1N[C@@H](CO)[C@@H]1c1ccc(C2=CCCC2)cc1)C(=O)c1cccnc1 | inactive |
| C[C@@H]1CN([C@@H](C)CO)S(=O)(=O)c2ccc(/C=C/c3ccccc3)cc2O[C@@H]1CN(C)C(=O)c1cccnc1 | inactive |
| Cc1cc(C)nc(NS(=O)(=O)c2ccc(NC(=S)NC(=O)C3CCCC3)cc2)n1 | inactive |
| COc1cccc(-c2ccc3c(c2)O[C@H](CN(C)C(=O)C2CCOCC2)[C@H](C)CN([C@H](C)CO)S3(=O)=O)c1 | inactive |
| CCN(C[C@H]1N[C@H](CO)[C@H]1c1ccc(C2=CCCC2)cc1)C(=O)c1cccnc1 | inactive |
| CCCC(=O)Nc1ccc2c(c1)C(=O)N(C)[C@@H]1CC[C@H](CC(=O)NCCOC)O[C@H]1CO2 | inactive |
| O=C(C1CCCCC1)N1C[C@@H]2[C@H](c3ccccc31)[C@H](CO)N2Cc1ccccc1Cl | inactive |
| COc1cccc(CNC(=O)C[C@@H]2CC[C@@H]3[C@@H](COc4ccc(NC(C)=O)cc4C(=O)N3C)O2)c1 | inactive |
| C[C@H](CO)N1C[C@H](C)[C@H](CN(C)S(=O)(=O)c2cccc(F)c2)Oc2ncc(C#CC3CCCCC3)cc2C1=O | inactive |
| C[C@H](CO)N1C[C@H](C)[C@@H](CN(C)Cc2ccc(C(F)(F)F)cc2)Oc2ccc(NS(=O)(=O)c3ccc(Cl)cc3)cc2CC1=O | inactive |
| CC(C)(C)c1ccc(S(=O)(=O)NCCc2ccncc2)cc1 | inactive |
| COC(=O)C[C@@H]1CC[C@H]2[C@@H](COc3ccc(NC(=O)Nc4ccccc4C)cc3C(=O)N2C)O1 | inactive |
